Data: the supplement of paper PMC12669032
Unmarked numbers belong to inactive results.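 The calls were made as follows: active = AUC reduced over 20% with Padj below 0.05 in at least 2 of 3 replicates; inactive = otherwise.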

Experiments:
Test in all cases: growth AUC relative to DMSO control (median of replicates) (fraction); higher = more growth (less inhibition), active = hit call of the paper
Details in all cases: 20 µM; 24 h
[1] = tested on: Coprococcus comes
Procedure, shortened: (§1)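 Three biological replicates, each grown on a separate day, were combined as a median for every value. In each, a gut bacterial monoculture in mGAM started at OD600 0.05 and grew anaerobically at 37 °C with 20 µM compound (1% DMSO), with OD600 read hourly over 24 h. Area under the growth curve was normalised against the plate median of solvent-only wells, or against row and column medians on the industrial chemical plate, after the minimum OD was set to 0.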

[2] = tested on: Escherichia coli ED1a
Procedure, shortened: as §1

[3] = tested on: Escherichia coli IAI1
Procedure, shortened: as §1

[4] = tested on: Eubacterium rectale
Procedure, shortened: as §1

[5] = tested on: Fusobacterium nucleatum subsp. animalis
Procedure, shortened: as §1

[6] = tested on: Lactobacillus gasseri
Procedure, shortened: as §1

[7] = tested on: Lactobacillus paracasei
Procedure, shortened: as §1

[8] = tested on: Odoribacter splanchnicus
Procedure, shortened: as §1

[9] = tested on: Parabacteroides distasonis
Procedure, shortened: as §1

[10] = tested on: Parabacteroides merdae
Procedure, shortened: as §1

[11] = tested on: Roseburia intestinalis
Procedure, shortened: as §1

[12] = tested on: Streptococcus salivarius
Procedure, shortened: as §1

Structure (SMILES)	growth AUC [1]	growth AUC [2]	growth AUC [3]	growth AUC [4]	growth AUC [5]	growth AUC [6]	growth AUC [7]	growth AUC [8]	growth AUC [9]	growth AUC [10]	growth AUC [11]	growth AUC [12]
COC(=O)C(C)N(C(=O)Cc1ccccc1)c1c(C)cccc1C (stereo not given)	0.967	0.995	0.972	0.916	0.917	0.888	0.98	0.96	0.985	0.944	0.975	0.96
COC(=O)C(Cl)Cl	0.986	1	0.989	1	1.07	0.919	0.938	1.01	0.998	1	0.918	0.985
CCC(CC)Nc1c([N+](=O)[O-])cc(C)c(C)c1[N+](=O)[O-]	0.982	0.987	0.947	0.979	0.93	0.858	0.935	1.11	0.974	0.942	0.897	0.959
Clc1cc(Cl)c(Cl)c(Cl)c1	0.984	0.961	0.982	1.05	0.957	0.918	0.949	1.08	0.953	0.941	0.91	0.968
CCCN(CCC)C(=O)SCc1ccccc1	1.01	1.01	0.985	1.09	1.01	1.02	0.963	1.08	0.89	0.998	0.984	1
CP(=O)(O)CCC(N)C(=O)[O-].[NH4+] (stereo not given)	1.06	1.02	1.02	1.08	1.17	0.944	1.08	1.02	1.1	1.03	1.06	1.01
OC[C@@H](O)[C@H]1O[C@@H]2O[C@H](C(Cl)(Cl)Cl)O[C@@H]2[C@H]1O (mixture of isomers)	0.988	0.99	0.986	1.05	0.83	1.03	0.943	1.06	0.903	0.999	0.967	1.01
Clc1ccccc1-c1nnc(-c2ccccc2Cl)nn1	0.911	0.99	0.978	0.997	0.943	0.964	0.79	0.887	0.991	1.03	1.1	0.984
CC(C)=CC1C(C(=O)OCc2cccc(Oc3ccccc3)c2)C1(C)C (mixture of isomers)	0.992	0.975	0.974	1.06	1.11	0.767	1.02	1.03	0.924	0.956	0.908	0.951
CCOP(=S)(OCC)SCn1c(=O)oc2cc(Cl)ccc21	1	0.981	0.974	1	0.93	0.918	0.994	0.979	0.892	0.955	0.932	0.98
CCOP(=O)(N=C1SCC(C)S1)OCC (stereo not given)	1.03	1.02	0.951	1.1	1.09	0.985	0.971	1.04	0.977	0.976	0.969	0.987
CC(C)N(C(=O)CCl)c1ccccc1	0.961	0.982	1.02	0.923	0.911	1.17	0.946	0.942	0.992	0.982	0.963	1.04
Nc1cc(Cl)cc(C(=O)O)c1Cl	0.992	1.01	1.04	1.01	0.994	1.13	1.03	1.09	1.01	0.977	1.04	1.02
C[C@@H](Oc1ccc(Oc2nc3ccc(Cl)cc3o2)cc1)C(=O)O	1.04	1.01	1.02	1.07	1.01	0.968	0.983	1.09	1.03	1.03	1.04	0.925
COC(=O)NC(=S)Nc1ccccc1NC(=S)NC(=O)OC	0.93	0.995	0.996	1.14	1.12	0.835	1.01	1.05	0.944	1.03	0.979	0.98
CC1=NNC(=O)N(/N=C/c2cccnc2)C1	1.02	0.993	0.991	1	1.02	1.01	0.988	1.03	1.01	0.996	1.01	1.04
O=C(O)c1ccccc1C(=O)Nc1cccc2ccccc12	0.971	1.05	1	1.08	1.06	0.979	1.02	1.06	0.979	0.987	0.993	0.932
Oc1c(Cl)c(Cl)cc(Cl)c1Cl	0.971	0.917	0.746 (active)	0.947	0.923	0.936	1.02	0.666 (active)	0.637 (active)	0.786	0.978	0.869
CN(C)C(CSC(N)=O)CSC(N)=O.Cl	1.09	1.03	1.04	1.54	1.15	0.978	1.08	0.982	1.04	1.04	1.07	1
O=S(=O)(c1ccc(Cl)cc1)c1cc(Cl)c(Cl)cc1Cl	0.987	0.98	0.99	0.926	0.9	0.99	0.731	1.01	0.971	0.984	0.989	0.999
CCNc1nc(Cl)nc(NCC)n1	1.01	1.05	1.03	0.961	0.977	1.09	1	0.998	1.01	1.01	0.968	1.03
CC1(C)C(/C=C(\Cl)C(F)(F)F)C1C(=O)OC(C#N)c1cccc(Oc2ccccc2)c1 (stereo not given)	1.01	1.05	1.02	1.03	1.12	0.895	1.08	0.878	1.03	1.03	0.952	0.981
CCOP(=S)(OCC)Oc1nc(Cl)n(C(C)C)n1	0.986	1	0.999	0.886	1.16	0.952	0.954	0.991	0.917	0.974	1.02	1
COC(=O)c1ccccc1S(=O)(=O)NC(=O)N(C)c1nc(C)nc(OC)n1	1.01	0.982	0.978	0.968	1	1.06	0.992	1.01	0.98	1	0.998	1.01
C[Si](Cn1cncn1)(c1ccc(F)cc1)c1ccc(F)cc1	0.412 (active)	0.982	0.946	0.504 (active)	0.9	1.04	0.925	0.925	0.915	0.964	0.853	0.988

Structure (SMILES)	growth AUC [1]	growth AUC [2]	growth AUC [3]	growth AUC [4]	growth AUC [5]	growth AUC [6]	growth AUC [7]	growth AUC [8]	growth AUC [9]	growth AUC [10]	growth AUC [11]	growth AUC [12]
Cc1cc(Cl)ccc1O[C@H](C)C(=O)O	1.01	1	0.98	1.06	1.08	0.873	0.979	1.1	0.961	0.956	0.898	0.988
CSc1nc(NC(C)C)nc(NC(C)C)n1	0.999	1.01	0.976	0.917	0.922	1.12	0.944	0.981	1.02	0.991	1.02	1.03
BrCCBr	1.03	1.03	1.01	1.06	1.01	1.03	1	1.06	1.04	0.99	1.06	1.01
C=CC1(C)OC(=O)N(c2cc(Cl)cc(Cl)c2)C1=O (stereo not given)	0.982	0.979	0.967	0.956	0.991	1.1	0.878	0.982	0.98	0.982	0.973	1.02
ClCC1C(CCl)C2(Cl)C(Cl)=C(Cl)C1(Cl)C2(Cl)Cl (stereo not given)	0.945	0.973	1	1.02	1.08	0.931	0.974	1.06	1.01	0.995	0.996	0.981
OCC(O)CCl (stereo not given)	0.999	0.947	1	1	0.987	0.993	0.978	1.01	1.02	0.991	1.02	1
CC(Oc1ccc(Oc2ccc(C(F)(F)F)cn2)cc1)C(=O)O (stereo not given)	1.01	0.995	0.996	1.12	0.915	0.839	0.969	0.766 (active)	0.72	0.993	0.908	0.93
CCS(=O)c1c(C#N)nn(-c2c(Cl)cc(C(F)(F)F)cc2Cl)c1N (stereo not given)	0.99	0.988	0.995	1.02	1.04	0.909	1.02	0.971	0.949	0.965	1.01	1.06
ClC1C(Cl)C(Cl)C(Cl)C(Cl)C1Cl (mixture of isomers)	1.03	1.01	0.981	0.936	0.966	1.08	1	0.935	1.04	0.949	1.02	0.974
N#Cc1c(Cl)c(Cl)c(Cl)c(C#N)c1Cl	0.974	0.967	0.96	0.714	0.908	0.558 (active)	0.872	0.927	0.682 (active)	0.823	0.939	0.88
CC(Cc1ccc(C(C)(C)C)cc1)CN1CCCCC1 (stereo not given)	0.931	0.998	0.932	1.03	1.02	0.988	1.03	1.05	0.946	0.997	0.976	1
CCSC(C)CC1CC(=O)C(/C(CC)=N/OC/C=C/Cl)=C(O)C1 (mixture of isomers)	1.06	1.03	1.01	1.03	1.1	0.865	1.06	1.02	0.958	1.02	1.01	0.919
CC(C)[C@@H](Nc1ccc(C(F)(F)F)cc1Cl)C(=O)OC(C#N)c1cccc(Oc2ccccc2)c1 (stereo not given in full)	0.988	1	1.05	1.04	1.06	1.02	1.04	1.05	1.09	1.03	0.961	1.01
CCOP(=S)(NC(C)CC)Oc1cc(C)ccc1[N+](=O)[O-] (stereo not given)	0.967	0.97	0.964	0.919	0.865	0.974	0.984	0.904	0.733 (active)	0.967	1.01	0.976
CCOP(=O)(SC(C)CC)SC(C)CC (stereo not given)	1.01	1.01	0.987	1.1	0.983	1.04	0.989	0.933	0.95	0.975	1.01	1.01
ClC1=C(Cl)C2(Cl)C3C(Cl)C=CC3C1(Cl)C2(Cl)Cl (stereo not given)	0.989	1.02	1	1.09	1.12	0.856	0.967	0.964	0.842	1.02	0.918	0.928
CCCOP(=S)(OCCC)SCC(=O)N1CCCCC1C (stereo not given)	0.943	0.985	1	1	1.08	0.891	1.02	1.01	0.676 (active)	0.955	0.992	0.953
O=NN(CCO)CCO	1.01	0.994	1	0.977	1.01	0.976	1.01	1.13	0.861	1.04	0.971	0.986
CC(=O)CC(c1ccc(Cl)cc1)c1c(O)c2ccccc2oc1=O (stereo not given)	0.987	0.952	1.02	0.881	0.929	1.3	0.982	0.971	0.787 (active)	0.954	1.04	0.987
O=C(O)COc1ccccc1	0.999	0.981	1	1	1.01	1.03	0.753	1.03	1	0.959	0.995	0.994
Cc1ccc(N=CN(C)C=Nc2ccc(C)cc2C)c(C)c1	1.04	1.01	1.01	1.06	1.09	0.967	1.06	1.02	0.988	1.01	0.983	0.967
COC(=O)C(C)Oc1ccc(Oc2ccc(Cl)cc2Cl)cc1 (stereo not given)	0.97	0.99	0.993	1.12	0.953	1.06	0.999	1	0.973	0.96	0.984	0.984
CCCCNC(=O)n1c(NC(=O)OC)nc2ccccc21	1.04	1.04	0.977	0.917	0.976	1.01	0.997	1.04	0.945	0.965	0.985	0.999
Nc1nc(N)nc(Cl)n1	1.02	1.04	1.01	0.971	1.08	1.02	0.991	1	1.01	1.02	1.05	1.03
Clc1ccc(Cl)c(Cl)c1	0.919	0.996	0.974	1.1	1.11	0.86	0.943	0.983	0.95	1.02	0.989	1.01
